Screening data (PubChem)
An excerpt weighted towards active compounds, which were near 5.3% of everything screened.
ALR inh: inhibitors of human sulfhydryl oxidase ALR | P55789 | purified ALR, DTT oxidation, H2O2 HRP-luminol luminescence | inhibition, % (concentration not given with the values) | 3.8% of 290,000 active | AID 485317;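 active = mean replicate inhibition above about 79%, with every replicate also reaching it, limit read from the data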
Target sequence (P55789 whole entry, looked up): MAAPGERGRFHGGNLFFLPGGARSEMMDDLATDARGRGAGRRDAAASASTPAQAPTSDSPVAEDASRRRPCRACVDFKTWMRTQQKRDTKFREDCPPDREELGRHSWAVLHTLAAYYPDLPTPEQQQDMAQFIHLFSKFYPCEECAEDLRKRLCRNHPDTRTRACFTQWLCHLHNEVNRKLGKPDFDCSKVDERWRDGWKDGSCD
PfM18AAP inh: PfM18AAP enzyme inhibition. 1.2% of 290,000 active. recombinant PfM18AAP, H-Glu-NHMec fluorogenic cleavage. inhibition, % at 7.35 µM. AID 1822;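 active = inhibition above the campaign mean inhibition over all tested compounds plus 3 SD, cut at about 28% in these data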;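 note: 0% = plate median of test compound wells and 100% = 2 mM ZnCl2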
HIF activator: HIF pathway transcriptional activation. U2OS HRE-luciferase reporter, luminescence; normalized: DMSO 0%, desferrioxamine 100%. activation, % at 7.5 µM (by protocol). 0.32% of 300,000 active;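 active = mean activation of at least 10% of the iron chelator positive control signal, with at least half of replicates also reaching 10%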
SUMO Mot1 rescue: inhibitors of SUMOylation pathway: yeast Mot1-301 growth rescue; S. cerevisiae Mot1-301 growth rescue, ATP luminescence, 38.5C; percent above DMSO median, 100 means doubled; 1% of 320,000 active; growth rescue, % at 18.8 µM; AID 2716;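 active = every valid replicate shows activation above 250% relative to neutral control wells; inactive = the rest, any valid replicate at or below 250%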;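 note: OY570 slx delta 5 strain wells were the positive control but not used for scaling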
An asterisk follows results filed as active; · = no result given; + = active, no number.

SMILES	ALR inh	PfM18AAP inh	HIF activator	SUMO Mot1 rescue
Cc1ccc(OCC(=O)Nc2cccc(S(=O)(=O)N3CCCCCC3)c2)cc1C	1	·	0	5
CCN(CC)c1ccc(C2C(C(=O)OC(C)C)C(=O)CC(C)(O)C2C(=O)OC(C)C)cc1 (centres undefined)	16	6	0	-3
Cc1nc2nc3c(cn2n1)C(=O)CCC3	-24	17	0	-6
Cn1nnnc1Sc1ncnc2scc(-c3ccsc3)c12	16	·	·	110
COc1ccc(/C=N/OCC(=O)Nc2nc3ccccc3s2)cc1	1	4	2	10
CC(C(=O)Nc1ccc(O)cc1C(=O)O)N1C(=O)/C(=C\c2cccs2)SC1=S (centres undefined)	87*	24	0	8
CN(C)S(=O)(=O)c1cccc(NC(=S)Nc2cc(Cl)cc(Cl)c2)c1	·	-8	0	-12
Cc1ccc(CS(=O)Cc2ccc(C(=O)NCc3ccccc3Cl)o2)cc1 (centres undefined)	-2	-3	0	6
COc1ccccc1NC(=O)/C(C#N)=C/c1cccnc1	37	7	0	-8
O=C(Nc1cccc(S(=O)(=O)N2CCCC2)c1)c1cccc(OC(F)F)c1	-12	·	0	353*
Cn1cccc1-c1cc(C(=O)N/N=C/c2cc(Br)ccc2O)[nH]n1	·	1	10*	-18
COc1ccc(/C=N/NC(=S)N[C@H]2CC3CCC2C3)cc1 (some centres undefined)	0	0	0	210
Oc1c(C=C2N=c3ccccc3=N2)sc(=S)n1-c1ccccc1	·	15	22*	19
O=C(CCn1c(=O)oc2ccccc21)n1c(=O)oc2ccccc21	96*	8	1	1
O=S(=O)(c1ccccc1)c1cc(O)ccc1O	98*	-10	1	·
CCN(CCO)c1ccc(N=Nc2cc(C)[nH]n2)cc1	84*	5	-6	-3
Cc1cc(=O)oc2cc(OCCSCCN3CCCC3)ccc12	98*	-5	1	7
CC(=O)Nc1ccc(NC(=O)C(C)NC(C)c2cccc3ccccc23)cc1 (centres undefined)	-1	2	0	-13
CN(C)c1ccc(C(C(=O)NC2CCCC2)N(C(=O)c2ccco2)C2CC2)cc1 (centres undefined)	99*	-2	0	-9
COc1ccc(/C(C)=N\O)cc1OC	-6	-5	0	9
COc1ccc(NS(=O)(=O)c2ccc3c(c2)[C@H]2C=CC[C@H]2[C@@H](c2ccc(C(=O)O)cc2)N3)cc1	-11	18	0	-6
COc1ccccc1NC(=O)Cn1c(=O)n(CCc2c[nH]c3ccccc23)c(=O)c2cccnc21	3	-1	0	1
O=C(/C=C/c1cccc([N+](=O)[O-])c1)N(c1ccccn1)c1ccccn1	-6	-8	0	+
COc1ccc(CC(=O)N2CCN(c3ccccc3)CC2)cc1	72	2	0	-11
CCCc1cc(=O)[nH]c(SCC(=O)Nc2cccc(S(=O)(=O)N3CCCCC3)c2)n1	-11	·	·	-2
SMILES	ALR inh	PfM18AAP inh	HIF activator	SUMO Mot1 rescue
CN(C)CCNC(=O)Cn1ccc2cc(S(=O)(=O)N3CCCCC3)ccc21	-12	-2	·	-3
Cc1ccccc1-c1nnc(SCC(=O)Nc2ccc3c(c2)OCCO3)n1N	98*	3	0	-1
CCOC(=O)C1CCN(C(=O)Cc2cccs2)CC1	-4	-2	0	21
COc1cccc(C2C(C(=O)c3cc4ccccc4o3)=C(O)C(=O)N2c2cc(C)on2)c1 (centres undefined)	98*	15	0	-10
CN(C)CCn1c2c(c(SCC(=O)Nc3ccc4c(c3)OCCO4)nc1=O)CCCC2	97*	·	0	3
Cc1cc(OCc2nc3ccccc3s2)ccc1N	98*	14	7	65
NS(=O)(=O)c1ccc(-c2ccc(/C=N/NC(=O)c3ccc([N+](=O)[O-])cc3)o2)cc1	-10	6	0	311*
COc1ccc(C2c3[nH]c4ccccc4c3C[C@H]3C(=O)N(c4ccccc4C(=O)N4CCC[C@@H]4C(=O)O)C(=O)N23)cc1 (some centres undefined)	·	·	·	102
Cc1ccc(-n2c(C)cc(/C=N/Nc3ccc([N+](=O)[O-])cn3)c2C)cc1	-1	-4	0	-9
Cc1cccc(Nc2nnc(SCC(=O)Nc3ccc(C(=O)O)cc3)s2)c1	94*	-14	0	-10
Nc1nc2ccc(-c3nc4ccccc4o3)cc2s1	97*	7	1	18
COc1ccccc1Nc1c2c(nc3ccc(N)cc13)CCCC2	99*	-4	0	-18
Cc1nc2ccc(Br)cn2c1NC(C)(C)C	95*	14	0	2
CCc1cc2c(=O)[nH]c(-c3ccccn3)nc2s1	-3	4	11*	5
COc1ccc(NC(=O)CSc2nnc(CCC(=O)O)c(=O)n2N)cc1	98*	-52	0	-9
O=C(N/N=C/c1cccnc1)c1ccc(NC(=O)c2ccccc2Cl)cc1	-1	3	0	-15
Cc1cc(SCC(=O)N/N=C/c2ccccc2C(=O)O)c(C)cc1Br	-3	-2	21*	28
Cc1ccc(NC(=O)c2cc(C(=O)Nc3ccc(C)cc3)n(C)n2)cc1	-18	·	0	5
O=C(CNC(=O)c1ccc(Cl)cc1Cl)OCc1nnc(-c2ccccc2)o1	-16	·	0	-6
COc1ccc(Nc2ccnc(Nc3ccc(OC)cc3)n2)cc1	98*	-1	2	-5
O=C(CCS(=O)(=O)c1ccc(Br)cc1)N1CCN(c2ccccc2Cl)CC1	-9	-2	0	9
CC(=O)Nc1sc(NC(=O)c2ccccc2)nc1-c1cccs1	98*	9	0	-5
CC(C)(C)C(=O)/C(=C\c1ccc([N+](=O)[O-])cc1)n1cncn1	20	7	-3	330*
O=C(Cn1ncc2c3ccccc3n(Cc3ccccc3F)c2c1=O)NCCCN1CCCC1=O	-8	-7	0	-5
CCn1c(CCCc2ccc(OC)c(C)c2)n[nH]c1=S	7	29*	-1	-6
SMILES	ALR inh	PfM18AAP inh	HIF activator	SUMO Mot1 rescue
CC(C)(C)c1ccc(Cn2nnc3c(=O)[nH]c(C4CCN(C(=O)c5ccco5)CC4)nc32)cc1	·	-1	-5	·
c1cncc(C2OCC3(CO2)COC(c2cccnc2)OC3)c1 (centres undefined)	-7	3	-1	-1
O=C(CCn1c(=O)oc2ccccc21)Nc1cccc(Cl)c1	-10	5	0	-1
CCCCOC(=O)c1ccc(NC(=S)NC(=O)c2c(Br)c(C)nn2C)cc1	7	-1	41*	-11
Cc1c(Cc2ccccc2)sc(NC(=O)C(C)(C)C)c1C(N)=O	-9	3	-1	·
COC(=O)CC1SC(=O)NC1=Nc1ccc(OC)cc1 (centres undefined)	-7	12	0	13
COc1cc2cc(C(c3nnnn3C(C)(C)C)N3CCC(C)CC3)c(=O)[nH]c2cc1OC (centres undefined)	8	-4	-1	-15
CC(=O)Nc1ccc(S(=O)(=O)Nc2nc3ccccc3nc2Nc2ccc(C(=O)O)c(O)c2)cc1	98*	·	·	-8
COc1ccc(N(Cc2ccccc2)S(=O)(=O)c2cccc(C(=O)Nc3ccccn3)c2)cc1	-10	·	·	-6
CCOC(=O)CSc1n[nH]c(NC(=O)c2cccc(C(F)(F)F)c2)n1	99*	4	0	-5
Cc1c(O)ccc(-c2n[nH]c(C(=O)O)c2-c2nc3ccccc3s2)c1O	17	30*	0	-6
